Test results taken from PubChem BioAssay (Tox21).
Inconclusive results are not listed. The source made the active and inactive calls. Unless noted, calls follow the shape of the full dose curve.

Tests used:
[1] = Nuclear factor erythroid 2-related factor 2/antioxidant responsive element (Nrf2/ARE) small molecule agonists: qHTS cell viability counter screen in human keratinocytes (AID 1919968; active = well fitted curve in the direction sought with a large enough effect in the repeat runs; an effect the other way counts as inactive or inconclusive; also: nearly all actives have a fitted effect of over 55% in size)
Procedure, shortened: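 Seed 1,500 KeratinoSens cells per well, then incubate 5 h at 37 C/5% CO2. Add compounds in DMSO and incubate 23 h. Add CellTiter-Fluor, wait 1 h and read fluorescence.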

[2] = Nuclear factor erythroid 2-related factor 2/antioxidant responsive element (Nrf2/ARE) small molecule agonists: luciferase reporter gene qHTS assay in human keratinocytes (AID 1919969); also: nearly all actives have a fitted effect of over 35% in size
[3] = biological target: Gonadotropin-releasing hormone receptor (Homo sapiens) (UniProt P30968); test: Human gonadotropin-releasing hormone receptor (GnRHR) small molecule agonists, calcium flux assay in GnRHR-HEK293 cells (AID 1920063); also: nearly all actives have a fitted effect of over 35% in size
Procedure, shortened: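 Cells: HEK293 stably expressing human GnRHR. Steps: overnight (18 h) culture, 1 h calcium dye loading at 37 C, compound addition, kinetic fluorescence read at 480/540 nm. Each compound tested at 15 concentrations in triplicate.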

[4] = biological target: KiSS-1 receptor (Homo sapiens) (UniProt Q969F8); test: Human kisspeptin (KISS1R) small molecule agonists, calcium flux assay in KISS1R-HEK293 cells (AID 1920064; active = well fitted curve in the direction sought with a large enough effect in the repeat runs; an effect the other way counts as inactive or inconclusive)
Procedure, shortened: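 Cells plated and incubated 18 h; dye added, 1 h at 37 C; compounds in DMSO pinned in; signal read at 480/540 nm every second for 3 min. Each compound tested at 15 concentrations in triplicate.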

[5] = G protein-coupled receptor (GPCR) small molecule agonists, calcium flux assay: HEK293 wild type cell line counter screen (AID 1920065)
Procedure, shortened: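 Counter-screen of the Tox21 10K library for non-specific calcium release: dye-loaded cells received compounds in DMSO and were monitored by kinetic fluorescence (480/540 nm, 3 min). Fifteen concentrations, run in triplicate.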

[6] = p53 small molecule agonists, cell-based qHTS assay with human liver microsomes (AID 1963577)
Procedure, shortened: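 p53RE-bla reporter cells were pre-incubated 5 h at 37 C, then treated with compounds plus human liver microsomes (0.5 mg/mL final) and NADPH (0.5 mg/mL final) for 16 h at 37 C. Beta-lactamase activity was read by LiveBLAzer fluorescence after 2 h at room temperature.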

[7] = p53 small molecule agonists, cell-based qHTS assay with rat liver microsomes (AID 1963578)
Procedure, shortened: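 p53RE-bla cells were exposed to compounds together with rat liver microsomes (0.5 mg/mL final) and NADPH (0.5 mg/mL final) for 16 h at 37 C, then read by LiveBLAzer beta-lactamase fluorescence after 2 h at room temperature.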

[8] = p53 small molecule agonists, cell-based qHTS assay with human liver microsomes: qHTS cell viability counter screen (AID 1963579); also: nearly all actives have a fitted effect of over 45% in size
Procedure, shortened: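 p53RE-bla cells (4,000/well) were pre-incubated 5 h at 37 C, then given compounds in DMSO plus human liver microsomes (0.5 mg/mL final) and NADPH (0.5 mg/mL final) for 16 h at 37 C. Viability was read by CellTiter-Glo luminescence.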

[9] = p53 small molecule agonists, cell-based qHTS assay with rat liver microsomes: qHTS cell viability counter screen (AID 1963580); also: nearly all actives have a fitted effect of over 45% in size
Procedure, shortened: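 Viability is assessed in parallel with the p53 reporter read: HCT-116 p53RE-bla cells receive compounds plus rat microsomes and NADPH (0.5 mg/mL final apiece), incubate 16 h at 37 C, and then CellTiter-Glo luminescence is recorded.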

[10] = p53 small molecule agonists, cell-based qHTS assay: qHTS cell viability counter screen (AID 1963581); also: nearly all actives have a fitted effect of over 45% in size
Procedure, shortened: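 Cells: HCT-116 with p53 response element-driven beta-lactamase. Treatment: 16 h, 37 C, compounds in DMSO. Read: CellTiter-Glo luminescence after 30 min RT.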

[11] = p53 small molecule agonists, cell-based qHTS assay (AID 1963582; active = well fitted activation curve with a large enough effect in the signal ratio in the repeat runs, not every such curve was filed as active; the % refers to the signal ratio)
Procedure, shortened: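 Quantitative HTS in p53RE-bla cells: after a 5 h settling period, compounds delivered in DMSO were left on cells for 16 h at 37 C, and reporter induction was measured as fluorescence following 2 h substrate loading.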

[12] = biological target: 5-hydroxytryptamine receptor 2A (Homo sapiens) (UniProt P28223); test: 5-hydroxytryptamine receptor 2A (HTR2A) small molecule antagonists, cell-based qHTS assay (AID 1963586); also: nearly all actives have a fitted effect of over 45% in size
Procedure, shortened: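 Antagonist-mode intracellular calcium assay: DOI (4 nM) added after 5 min compound pre-incubation at room temperature to dye-loaded HTR2A-CHO cells. Fluorescence followed for 3 min, sampled every second.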

[13] = biological target: 5-hydroxytryptamine receptor 2A (Homo sapiens) (UniProt P28223); test: 5-hydroxytryptamine receptor 2A (HTR2A) small molecule agonists, cell-based qHTS assay (AID 1963587); also: nearly all actives have a fitted effect of over 30% in size
Procedure, shortened: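 CHO cells stably expressing human HTR2A, plated 18 h, loaded with calcium dye 1 h at 37 C. Agonist mode: compounds added and intracellular calcium fluorescence recorded kinetically for 2 min at 1 sec intervals.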

[14] = biological target: Muscarinic acetylcholine receptor M1 (Homo sapiens) (UniProt P11229); test: Cholinergic receptor muscarinic 1 (CHRM1) small molecule antagonists, cell-based qHTS assay (AID 1963588); also: nearly all actives have a fitted effect of over 40% in size
Procedure, shortened: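 CHRM1-CHO calcium-flux assay, antagonist mode. Cells were seeded 18 h, dye-loaded 1 h at 37 C and given compound for 5 min at RT, then acetylcholine was added at 50nM. FDSS fluorescence was read 3 min; 15 concentrations, three runs.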

[15] = biological target: Muscarinic acetylcholine receptor M1 (Homo sapiens) (UniProt P11229); test: Cholinergic receptor muscarinic 1 (CHRM1) small molecule agonists, cell-based qHTS assay (AID 1963589); also: nearly all actives have a fitted effect of over 35% in size
Procedure, shortened: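 Agonist-mode qHTS in CHO cells stably carrying human muscarinic M1. Intracellular calcium is tracked by fluorescence every second after compound transfer; each compound runs at 15 concentrations in three independent runs.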

[16] = cAMP Responsive Elements (CRE) small molecule agonists, cell-based qHTS assay (AID 1963590)
Procedure, shortened: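 Agonist mode qHTS in CRE-bla HEK 293T cells: compounds dosed from DMSO for 3 h at 37 C/5% CO2, followed by LiveBLAzer B/G FRET substrate for 2 h at room temperature.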

[17] = cAMP Responsive Elements (CRE) small molecule antagonists, cell-based qHTS assay (AID 1963591; active = well fitted inhibition curve with a large enough effect in the signal ratio in the repeat runs, not every such curve was filed as active; the % refers to the signal ratio)
Procedure, shortened: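 Antagonist mode: test compounds are co-incubated with the adenylyl cyclase activator NKH477 (0.25 uM final) on CRE-bla HEK293T cells for 3 h at 37 °C, followed by LiveBLAzer substrate loading.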

[18] = biological target: Beta-2 adrenergic receptor (Homo sapiens) (UniProt P07550); test: Adrenergic beta2 receptor (ADRB2) small molecule antagonists, cell-based qHTS assay (AID 1963592); also: series mostly up to about 92 µM; nearly all actives have a fitted effect of over 50% in size
Procedure, shortened: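 Cells (CHO, stable ADRB2 overexpression) incubated 18-20hr at 37C; compounds added from DMSO; agonist mix (1nM isoproterenol, 100uM IBMX, 25uM Ro-20-1724) added; 0.5hr RT; d2-cAMP and anti-cAMP-cryptate added; 1hr RT; 665/615 nm read.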

[19] = biological target: D(2) dopamine receptor (Homo sapiens) (UniProt P14416); test: Dopamine D2 receptor (DRD2) small molecule agonists, cell-based qHTS assay (AID 1963594); also: nearly all actives have a fitted effect of over 35% in size
Procedure, shortened: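 HEK293 cells stably expressing human DRD2, pre-treated with PDE inhibitor Ro20-1724 (0.1 mM final) and compound 10 min at room temperature, then stimulated with NKH477 (200nM […]) for 30 min. cAMP read by HTRF (665/620 nm).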

[20] = biological target: D(2) dopamine receptor (Homo sapiens) (UniProt P14416); test: Dopamine D2 receptor (DRD2) small molecule antagonists, cell-based qHTS assay (AID 1963595; active = well fitted inhibition curve with a large enough effect in the signal ratio in the repeat runs, with a control signal flat; the % refers to the signal ratio)
Procedure, shortened: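 DRD2-HEK293; 0.1 mM Ro20-1724; cpd 10 min RT; NKH477 200 nM + quinpirole 12 nM, 30 min RT; HTRF cAMP (cAMP-d2/anti-cAMP cryptate), 665/620 nm ratio after 1 h.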
% is scaled to controls: 0 for no effect and ±100 for the full control effect.

Sequence of 5-hydroxytryptamine receptor 2A (Homo sapiens) (P28223 whole entry, looked up): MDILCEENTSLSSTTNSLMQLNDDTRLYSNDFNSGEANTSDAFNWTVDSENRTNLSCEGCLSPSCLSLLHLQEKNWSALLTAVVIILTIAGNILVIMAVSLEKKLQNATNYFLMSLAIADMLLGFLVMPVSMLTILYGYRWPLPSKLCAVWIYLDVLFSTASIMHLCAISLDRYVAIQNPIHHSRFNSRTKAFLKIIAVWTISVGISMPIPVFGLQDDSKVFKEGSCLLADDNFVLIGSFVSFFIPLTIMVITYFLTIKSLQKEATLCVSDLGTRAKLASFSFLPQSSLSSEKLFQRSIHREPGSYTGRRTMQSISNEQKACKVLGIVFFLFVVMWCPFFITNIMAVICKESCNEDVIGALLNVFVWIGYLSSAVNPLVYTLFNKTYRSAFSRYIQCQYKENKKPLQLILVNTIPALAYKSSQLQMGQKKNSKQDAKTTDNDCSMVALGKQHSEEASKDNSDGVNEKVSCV
Sequence of Muscarinic acetylcholine receptor M1 (Homo sapiens) (P11229 whole entry, looked up): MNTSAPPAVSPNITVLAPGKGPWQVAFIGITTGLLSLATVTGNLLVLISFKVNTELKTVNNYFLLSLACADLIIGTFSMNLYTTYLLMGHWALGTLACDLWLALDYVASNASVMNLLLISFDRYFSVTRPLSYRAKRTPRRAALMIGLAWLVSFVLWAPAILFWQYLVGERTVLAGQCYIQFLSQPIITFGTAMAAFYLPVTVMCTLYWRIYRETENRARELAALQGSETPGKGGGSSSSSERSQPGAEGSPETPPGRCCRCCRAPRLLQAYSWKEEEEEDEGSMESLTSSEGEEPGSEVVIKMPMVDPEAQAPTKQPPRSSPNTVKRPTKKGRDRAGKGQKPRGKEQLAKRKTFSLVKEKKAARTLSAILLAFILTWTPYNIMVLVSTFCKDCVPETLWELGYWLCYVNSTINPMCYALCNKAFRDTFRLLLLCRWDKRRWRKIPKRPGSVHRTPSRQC
Sequence of D(2) dopamine receptor (Homo sapiens) (P14416 whole entry, looked up): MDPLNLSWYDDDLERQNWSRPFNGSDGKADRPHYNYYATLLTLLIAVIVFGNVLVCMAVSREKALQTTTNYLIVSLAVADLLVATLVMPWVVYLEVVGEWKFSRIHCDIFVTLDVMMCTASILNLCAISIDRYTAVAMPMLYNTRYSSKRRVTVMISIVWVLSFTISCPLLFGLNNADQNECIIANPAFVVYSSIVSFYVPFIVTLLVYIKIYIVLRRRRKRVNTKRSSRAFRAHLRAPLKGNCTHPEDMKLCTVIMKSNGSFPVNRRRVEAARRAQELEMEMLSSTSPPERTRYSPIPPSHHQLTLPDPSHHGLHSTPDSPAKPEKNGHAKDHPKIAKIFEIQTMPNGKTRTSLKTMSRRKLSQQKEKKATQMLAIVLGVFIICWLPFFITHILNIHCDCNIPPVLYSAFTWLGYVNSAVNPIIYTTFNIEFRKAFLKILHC
Sequence of Gonadotropin-releasing hormone receptor (Homo sapiens) (P30968 whole entry, looked up): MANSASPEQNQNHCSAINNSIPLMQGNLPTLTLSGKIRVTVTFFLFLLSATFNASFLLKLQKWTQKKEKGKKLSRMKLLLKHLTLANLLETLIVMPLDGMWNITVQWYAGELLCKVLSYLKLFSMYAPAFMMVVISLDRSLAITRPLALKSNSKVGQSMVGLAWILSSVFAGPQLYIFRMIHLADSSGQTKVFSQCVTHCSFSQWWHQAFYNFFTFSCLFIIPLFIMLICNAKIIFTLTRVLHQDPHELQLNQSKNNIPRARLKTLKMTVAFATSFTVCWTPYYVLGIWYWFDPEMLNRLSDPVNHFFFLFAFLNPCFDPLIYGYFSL
Sequence of Beta-2 adrenergic receptor (Homo sapiens) (P07550 whole entry, looked up): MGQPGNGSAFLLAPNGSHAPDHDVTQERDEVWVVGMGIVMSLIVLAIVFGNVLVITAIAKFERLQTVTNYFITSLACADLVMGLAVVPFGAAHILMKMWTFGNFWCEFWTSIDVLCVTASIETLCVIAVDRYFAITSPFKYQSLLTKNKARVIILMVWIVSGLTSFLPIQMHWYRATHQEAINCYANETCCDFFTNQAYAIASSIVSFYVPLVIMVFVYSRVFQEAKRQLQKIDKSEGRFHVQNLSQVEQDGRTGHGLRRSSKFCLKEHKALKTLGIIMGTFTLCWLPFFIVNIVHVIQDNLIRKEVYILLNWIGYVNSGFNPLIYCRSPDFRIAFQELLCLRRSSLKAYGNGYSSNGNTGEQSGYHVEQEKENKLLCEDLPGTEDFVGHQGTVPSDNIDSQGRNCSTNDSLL
Sequence of KiSS-1 receptor (Homo sapiens) (Q969F8 whole entry, looked up): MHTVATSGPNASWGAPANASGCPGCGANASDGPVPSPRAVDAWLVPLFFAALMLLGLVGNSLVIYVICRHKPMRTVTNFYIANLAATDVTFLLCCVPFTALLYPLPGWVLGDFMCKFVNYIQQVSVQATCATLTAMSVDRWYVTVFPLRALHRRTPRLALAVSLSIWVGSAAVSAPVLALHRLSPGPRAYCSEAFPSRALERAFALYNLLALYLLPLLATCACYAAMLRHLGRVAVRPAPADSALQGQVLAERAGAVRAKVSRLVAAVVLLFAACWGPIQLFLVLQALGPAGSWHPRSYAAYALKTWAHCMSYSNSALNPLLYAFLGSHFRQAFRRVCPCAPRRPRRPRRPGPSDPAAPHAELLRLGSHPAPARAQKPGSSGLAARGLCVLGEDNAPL

COc1ccc2c3c1O[C@H]1[C@H](O)CC[C@H]4[C@@H](C2)N(C)CC[C@@]341
inactive: Potency [1] | Potency [2] | Potency [3] | Potency [4] | Potency [5] | Potency [6] | Potency [7] | Potency [8] | Potency [9] | Potency [10] | Potency [11] | Potency [12] | Potency [13] | Potency [14] | Potency [15] | Potency [16] | Potency [17] | Potency [18] | Potency [19] | Potency [20]

O=C(O)C(Cl)(Cl)Br
inactive: Potency [1] | Potency [2] | Potency [3] | Potency [4] | Potency [5] | Potency [6] | Potency [7] | Potency [8] | Potency [9] | Potency [10] | Potency [11] | Potency [12] | Potency [13] | Potency [14] | Potency [15] | Potency [16] | Potency [17] | Potency [18] | Potency [19]

ClC(Cl)(Cl)Br
inactive: Potency [1] | Potency [2] | Potency [3] | Potency [4] | Potency [5] | Potency [6] | Potency [7] | Potency [8] | Potency [9] | Potency [10] | Potency [11] | Potency [12] | Potency [13] | Potency [14] | Potency [15] | Potency [16] | activity change, negative = inhibition [17] 0.761% [at 18.9 µM] | Potency [18] | Potency [19] | Potency [20]

CC1(C)C(C=C(Cl)Cl)C1C(=O)OC(C#N)c1cccc(Oc2ccccc2)c1 (centres undefined)
inactive: Potency [1] | Potency [2] | Potency [3] | Potency [4] | Potency [5] | Potency [6] | Potency [7] | Potency [8] | Potency [9] | Potency [10] | Potency [11] | Potency [12] | Potency [13] | Potency [14] | Potency [15] | Potency [16] | Potency [17] | Potency [18] | Potency [19] | Potency [20]

Cc1nn(-c2cc(NS(C)(=O)=O)c(Cl)cc2Cl)c(=O)n1C(F)F
inactive: Potency [1] | Potency [2] | Potency [3] | Potency [4] | Potency [5] | Potency [6] | Potency [7] | Potency [8] | Potency [9] | Potency [10] | Potency [11] | Potency [12] | Potency [13] | Potency [14] | Potency [15] | Potency [16] | Potency [17] | Potency [18] | Potency [19] | Potency [20]

O=P(OCCCl)(OCCCl)OCCCl
inactive: Potency [1] | Potency [2] | Potency [3] | Potency [4] | Potency [5] | Potency [6] | Potency [7] | Potency [8] | Potency [9] | Potency [10] | Potency [11] | Potency [12] | Potency [13] | Potency [14] | Potency [15] | Potency [16] | Potency [17] | Potency [18] | Potency [19] | Potency [20]

c1nc[nH]n1
inactive: Potency [1] | Potency [2] | Potency [3] | Potency [4] | Potency [5] | Potency [6] | Potency [7] | Potency [8] | Potency [9] | Potency [10] | Potency [11] | Potency [12] | Potency [13] | Potency [14] | Potency [15] | Potency [16] | Potency [17] | Potency [18] | Potency [19] | Potency [20]
